# Laboratory results taken from PubChem BioAssay (EPA / NIEHS).
# Values joined by “and” are separate entries in the source; they are usually repeats but may differ in a detail not shown here. Equal entries are not always repeated. Inconclusive results are not listed. Some structures have more than one record in an assay (separate samples or runs), and their calls can disagree. Active and inactive are the calls of the source. How the source made its calls, unless noted: active means hit-call score of the fitted dose curve at least 0.9, where 1 is the maximum; inactive means score below 0.9.
# What was measured:
# [1] = biological target: Nuclear respiratory factor 1 (Homo sapiens) (UniProt Q16656); experiment: ATG_NRF1_CIS: Attagene CIS-FACTORIAL HepG2 Assay for human Nuclear Respiratory Factor 1 (NRF1) Orphan Gene (AID 2282987); details: HepG2 NRF1 cis-element reporter, Attagene multiplex; actives raise or lower the signal
# Procedure, shortened: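 Endogenous NRF1-driven reporter transcription in transfected HepG2 cells after 24 h treatment. Readout: RT-PCR products, 6-FAM labelled and resolved by capillary electrophoresis; changes fitted both directions relative to DMSO.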
# [2] = ATG_NFI_CIS: Attagene CIS-FACTORIAL HepG2 Assay for human Nuclear Factor I (NFI) (AID 2282989); details: HepG2 cis-regulatory reporter, NFI response element transcription; actives raise or lower the signal
# Procedure, shortened: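 Multiplexed cis-reporter system in human HepG2 cells reports native TF activity as reporter mRNA induction 24 h post-dose. Fragments labelled with 6-FAM, HpaI-digested and resolved by capillary electrophoresis; activity fitted both directions versus DMSO.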
# [3] = biological target: Myc proto-oncogene protein (Homo sapiens) (UniProt P01106); experiment: ATG_Myc_CIS: Attagene CIS-FACTORIAL HepG2 Assay for human Myelocytomatosis (Myc) Proto-Oncogene Transcription Factor (AID 2282990); details: HepG2, Attagene cis-reporter transcription factor activity; actives raise or lower the signal
# Procedure, shortened: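 HepG2, transient MRTU transfection (cis promoters, endogenous TFs); 24 h dosing; TriZol RNA → oligo(dT) RT → PCR → 6-FAM primer extension → HpaI cut → CE. Bidirectional fit vs DMSO.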
# [4] = ATG_NF_kB_CIS: Attagene CIS-FACTORIAL HepG2 Assay for human Nuclear Factor Kappa B (NF-kB) (AID 2282991); details: HepG2 Attagene cis-factorial NF-kB reporter mRNA; actives raise or lower the signal
# Procedure, shortened: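 Readout is reporter transcript level, gain or loss versus DMSO, measured 24 h post-dose via RT-PCR, fluorescent labelling and capillary electrophoresis. Human HepG2 liver cells carried transiently transfected CIS reporter constructs reflecting endogenous factors.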
# [5] = ATG_NRF2_ARE_CIS: Attagene CIS-FACTORIAL HepG2 Assay for human Nuclear Factor Erythroid 2 Related Factor 2 (NFR2) response to Antioxidant Response Elements (ARE) (AID 2282992); details: HepG2 Attagene ARE/NRF2 reporter, transcription factor activity; actives raise or lower the signal
# Procedure, shortened: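 Endogenous transcription factor activity read out as reporter transcript levels (RT-PCR plus capillary electrophoresis, fluorescence) in transiently transfected HepG2 cells. Measured at 24 h after dosing; gain or loss of signal fitted versus DMSO.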
# [6] = ATG_Oct_MLP_CIS: Attagene CIS-FACTORIAL HepG2 Assay for human Octamer-Binding Transcription Factor (Oct) (AID 2282993); details: HepG2 Attagene cis-factorial Oct reporter, mRNA; actives raise or lower the signal
# Procedure, shortened: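 After 24 h compound exposure, transfected HepG2 cells were lysed for total RNA; reporter-specific cDNA was PCR-amplified, fluorescently labelled and sized by capillary electrophoresis. Bidirectional curve fitting used DMSO as baseline.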
# [7] = BSK_3C_TissueFactor: BioMAP Diversity Plus: 3C Assay for Tissue Factor Biomarker Activity (AID 2282997); details: BioMAP 3C HUVEC, tissue factor biomarker readout; actives raise or lower the signal
# Procedure, shortened: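 In this endothelial system, HUVEC are treated for 24 h and Tissue Factor is assessed by ELISA, normalised to DMSO.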
# [8] = BSK_3C_uPAR: BioMAP Diversity Plus: 3C Assay for Urokinase-type plasminogen activator receptor (uPAR) Biomarker Activity (AID 2282998); details: BioMAP 3C HUVEC, uPAR biomarker ELISA; actives raise or lower the signal
# Procedure, shortened: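 Values derive from bidirectional curve fitting relative to DMSO, which served as baseline of activity. uPAR was measured by ELISA in human umbilical vein endothelial primary cultures 24 h after compound addition.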
# [9] = BSK_3C_VCAM1: BioMAP Diversity Plus: 3C Assay for Vascular cell adhesion molecule 1 (VCAM1) Biomarker Activity (AID 2282999); details: BioMAP 3C HUVEC, VCAM1 ELISA, cytokine-stimulated; actives raise or lower the signal
# Procedure, shortened: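 Activity fitted in both directions relative to DMSO, with ELISA measurement of the surface marker on primary HUVEC (3C) at 24 h post-treatment; parallel SRB staining (0.1% SRB, TCA-fixed, 560 nm) flagged overt cytotoxicity.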
# [10] = BSK_4H_Eotaxin3: BioMAP Diversity Plus: 4H Assay for Eotaxin 3 Biomarker Activity (AID 2283000); details: primary human endothelial cells (HUVEC); actives raise or lower the signal;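 on outcome: CCL26 protein level quantified by ELISA in parallel with SRB cytotoxicity check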
# Procedure, shortened: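 ELISA quantitation of CCL26 (Eotaxin-3) protein from chemically dosed human vascular endothelial cells at 24 h; increases and decreases both scored relative to DMSO-treated baseline.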
# [11] = read-out: Intercellular Adhesion Molecule 1 (ICAM1), ICAM1 (gene 3383); experiment: BSK_3C_ICAM1: BioMAP Diversity Plus: 3C Assay for Intercellular Adhesion Molecule 1 (ICAM1) Biomarker Activity (AID 2283003); details: primary human endothelial cells (HUVEC); actives raise or lower the signal
# Procedure, shortened: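 Using DMSO as baseline, bidirectional curve fitting was applied to ICAM-1 ELISA signals from HUVEC in the 3C system, measured 24 h after compound addition.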
# [12] = BSK_3C_Proliferation: Cell Proliferation Assessment in the BioMAP Diversity Plus: 3C Assay (AID 2283006); details: primary human endothelial cells (HUVEC);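 on AC50: potency may reflect either rise or fall in cell number versus DMSO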
# Procedure, shortened: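 Measured here: sulforhodamine B (0.1%) staining of TCA-fixed sub-confluent umbilical vein endothelial cultures 48 h post-dosing, absorbance 560 nm. DMSO served as negative control and baseline; both signal gain and loss were modelled.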
# [13] = biological target: Peroxisome proliferator-activated receptor gamma (Homo sapiens) (UniProt P37231); experiment: ATG_PPARg_TRANS: Attagene TRANS-FACTORIAL HepG2 Assay for human Peroxisome Proliferator-activated Receptor-gamma (PPARg) (AID 2283007; active means hit-call score of the fitted dose curve at least 0.9, where 1 is the maximum)
# Procedure, shortened: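 After 24 h of chemical exposure, transfected HepG2 cells carrying PPARγ-Gal4 chimera reporter constructs are lysed for RNA. Reporter transcripts are measured by RT-PCR and capillary electrophoresis with fluorescent labelling, and gain of signal is fitted versus DMSO.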
# [14] = biological target: Nuclear receptor subfamily 1 group I member 2 (Homo sapiens) (UniProt O75469); experiment: ATG_PXR_TRANS: Attagene TRANS-FACTORIAL HepG2 Assay for human Pregnane X Receptor (PXR) (AID 2283008; active means hit-call score of the fitted dose curve at least 0.9, where 1 is the maximum)
# Procedure, shortened: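 Transactivation by exogenous PXR–GAL4 fusion measured as reporter transcript induction after 24 h compound treatment of transfected human HepG2 cells. Read-out via RT-PCR and capillary electrophoresis of labelled fragments, fitted upward relative to DMSO.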
# [15] = biological target: human RAR-related Orphan Receptor beta (RORb), RORB (gene 6096) (UniProt Q92753); experiment: ATG_RORb_TRANS: Attagene TRANS-FACTORIAL HepG2 Assay for human RAR-related Orphan Receptor beta (RORb) (AID 2283010; active means hit-call score of the fitted dose curve at least 0.9, where 1 is the maximum)
# Procedure, shortened: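 Multiplexed transcription-factor reporter assay: HepG2 cells transiently carrying NR-Gal4/GAL4-UAS constructs, 24 h treatment, mRNA quantified by RT-PCR plus capillary electrophoresis fluorescence; activity scored as induction over DMSO.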
# [16] = biological target: human RAR-related Orphan Receptor gamma (RORg), RORC (gene 6097) (UniProt P51449); experiment: ATG_RORg_TRANS: Attagene TRANS-FACTORIAL HepG2 Assay for human RAR-related Orphan Receptor gamma (RORg) (AID 2283011; active means hit-call score of the fitted dose curve at least 0.9, where 1 is the maximum)
# Procedure, shortened: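 Chimeric RORg-Gal4 transactivation in transfected HepG2; 24 h exposure; RT-PCR/capillary electrophoresis readout of reporter mRNA, DMSO baseline.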
# [17] = biological target: human Retinoic Acid Receptor beta (RARb), RARB (gene 5915) (UniProt P10826); experiment: ATG_RARb_TRANS: Attagene TRANS-FACTORIAL HepG2 Assay for human Retinoic Acid Receptor beta (AID 2283004; active means hit-call score of the fitted dose curve at least 0.9, where 1 is the maximum)
# Procedure, shortened: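 Fluorescent capillary-electrophoresis detection of GAL4-UAS reporter mRNA defines the endpoint, with induction over DMSO-treated wells scored as activity. Transiently transfected human hepatoma HepG2 cells expressing exogenous NR–Gal4 proteins are exposed to test chemicals for 24 h.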
# [18] = biological target: Retinoic acid receptor alpha (Homo sapiens) (UniProt P10276); experiment: ATG_RARa_TRANS: Attagene TRANS-FACTORIAL HepG2 Assay for human Retinoic Acid Receptor alpha (RARa) (AID 2283005; active means hit-call score of the fitted dose curve at least 0.9, where 1 is the maximum)
# Procedure, shortened: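 Reporter transcripts, measured by RT-PCR with fluorescent labeling and capillary electrophoresis after 24 h dosing, reflect activity of an exogenous human RARa–GAL4 fusion in transiently transfected HepG2. Fitted for increase relative to DMSO.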
# [19] = biological target: human Retinoic Acid Receptor gamma (RARg), RARG (gene 5916) (UniProt P13631); experiment: ATG_RARg_TRANS: Attagene TRANS-FACTORIAL HepG2 Assay for human Retinoic Acid Receptor gamma (RARg) (AID 2283009; active means hit-call score of the fitted dose curve at least 0.9, where 1 is the maximum)
# Procedure, shortened: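 Gain-of-signal relative to DMSO is reported from fluorescent capillary electrophoresis of RT-PCR reporter products. These came from HepG2 cells expressing transfected RARg-GAL4 chimeras with UAS reporters, harvested 24 h after dosing.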
# Chain of Retinoic acid receptor alpha (Homo sapiens) (P10276 whole entry, looked up, the tested form may be a part): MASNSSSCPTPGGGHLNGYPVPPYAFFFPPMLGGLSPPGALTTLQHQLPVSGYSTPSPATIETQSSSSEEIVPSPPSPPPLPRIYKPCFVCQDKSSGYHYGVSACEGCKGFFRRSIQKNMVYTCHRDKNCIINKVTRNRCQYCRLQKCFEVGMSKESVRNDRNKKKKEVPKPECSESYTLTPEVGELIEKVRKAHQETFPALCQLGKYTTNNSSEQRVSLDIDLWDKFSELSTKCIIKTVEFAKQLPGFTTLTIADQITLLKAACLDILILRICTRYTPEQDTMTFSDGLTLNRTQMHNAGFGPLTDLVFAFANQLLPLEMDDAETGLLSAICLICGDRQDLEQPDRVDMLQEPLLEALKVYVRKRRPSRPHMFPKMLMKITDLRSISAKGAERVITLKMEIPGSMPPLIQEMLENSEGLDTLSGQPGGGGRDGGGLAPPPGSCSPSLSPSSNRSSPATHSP
# Chain of Peroxisome proliferator-activated receptor gamma (Homo sapiens) (P37231 whole entry, looked up, the tested form may be a part): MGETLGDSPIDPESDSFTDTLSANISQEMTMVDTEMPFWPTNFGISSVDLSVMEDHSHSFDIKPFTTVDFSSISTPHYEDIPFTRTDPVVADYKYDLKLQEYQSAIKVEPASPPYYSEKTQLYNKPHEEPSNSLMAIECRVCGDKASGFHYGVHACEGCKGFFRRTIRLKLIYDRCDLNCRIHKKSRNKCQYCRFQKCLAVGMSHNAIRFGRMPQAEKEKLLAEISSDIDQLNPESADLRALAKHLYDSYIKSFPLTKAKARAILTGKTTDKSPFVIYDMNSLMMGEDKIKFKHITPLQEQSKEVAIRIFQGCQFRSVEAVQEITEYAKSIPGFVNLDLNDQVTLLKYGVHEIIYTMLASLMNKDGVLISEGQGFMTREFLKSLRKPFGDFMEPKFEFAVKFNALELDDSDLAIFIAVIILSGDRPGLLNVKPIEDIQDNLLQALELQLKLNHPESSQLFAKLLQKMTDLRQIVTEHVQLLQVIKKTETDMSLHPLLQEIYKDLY
# Chain of human RAR-related Orphan Receptor beta (RORb), RORB (gene 6096) (Q92753 whole entry, looked up, the tested form may be a part): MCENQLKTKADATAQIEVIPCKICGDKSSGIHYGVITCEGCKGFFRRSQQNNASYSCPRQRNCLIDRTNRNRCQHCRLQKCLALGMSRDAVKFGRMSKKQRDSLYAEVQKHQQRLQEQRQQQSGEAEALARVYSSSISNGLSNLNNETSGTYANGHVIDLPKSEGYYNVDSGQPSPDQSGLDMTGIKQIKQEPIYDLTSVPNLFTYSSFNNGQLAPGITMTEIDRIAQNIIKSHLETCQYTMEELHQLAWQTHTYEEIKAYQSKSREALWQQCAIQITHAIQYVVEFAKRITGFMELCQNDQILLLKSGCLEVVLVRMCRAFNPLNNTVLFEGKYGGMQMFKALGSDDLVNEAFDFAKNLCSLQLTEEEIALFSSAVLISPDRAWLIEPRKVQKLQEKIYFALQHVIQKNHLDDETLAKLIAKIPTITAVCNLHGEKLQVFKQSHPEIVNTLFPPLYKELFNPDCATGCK
# Chain of Nuclear receptor subfamily 1 group I member 2 (Homo sapiens) (O75469 whole entry, looked up, the tested form may be a part): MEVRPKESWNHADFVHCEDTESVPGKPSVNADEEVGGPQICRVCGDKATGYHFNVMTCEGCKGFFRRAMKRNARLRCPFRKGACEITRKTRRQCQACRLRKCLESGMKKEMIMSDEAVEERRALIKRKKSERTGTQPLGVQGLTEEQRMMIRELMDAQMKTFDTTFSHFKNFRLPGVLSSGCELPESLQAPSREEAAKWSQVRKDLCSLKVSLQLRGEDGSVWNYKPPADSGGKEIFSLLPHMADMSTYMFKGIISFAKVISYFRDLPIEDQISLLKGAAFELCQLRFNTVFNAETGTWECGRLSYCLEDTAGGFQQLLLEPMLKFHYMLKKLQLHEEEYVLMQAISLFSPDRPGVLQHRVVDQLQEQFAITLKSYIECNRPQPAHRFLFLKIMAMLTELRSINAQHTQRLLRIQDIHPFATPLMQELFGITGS
# Chain of human Retinoic Acid Receptor beta (RARb), RARB (gene 5915) (P10826 whole entry, looked up, the tested form may be a part): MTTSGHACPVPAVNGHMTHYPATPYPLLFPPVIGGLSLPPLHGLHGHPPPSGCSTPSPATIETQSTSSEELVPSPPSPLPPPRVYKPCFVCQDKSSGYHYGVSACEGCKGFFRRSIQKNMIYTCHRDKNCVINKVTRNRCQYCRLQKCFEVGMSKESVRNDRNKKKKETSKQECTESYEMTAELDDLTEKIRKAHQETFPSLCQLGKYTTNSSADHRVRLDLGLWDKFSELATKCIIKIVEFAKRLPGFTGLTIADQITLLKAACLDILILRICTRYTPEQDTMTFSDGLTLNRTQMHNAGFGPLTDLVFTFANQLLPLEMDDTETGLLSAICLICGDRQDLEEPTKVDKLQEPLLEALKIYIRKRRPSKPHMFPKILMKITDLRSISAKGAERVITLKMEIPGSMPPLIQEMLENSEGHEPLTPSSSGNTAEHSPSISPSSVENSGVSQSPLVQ
# Chain of human RAR-related Orphan Receptor gamma (RORg), RORC (gene 6097) (P51449 whole entry, looked up, the tested form may be a part): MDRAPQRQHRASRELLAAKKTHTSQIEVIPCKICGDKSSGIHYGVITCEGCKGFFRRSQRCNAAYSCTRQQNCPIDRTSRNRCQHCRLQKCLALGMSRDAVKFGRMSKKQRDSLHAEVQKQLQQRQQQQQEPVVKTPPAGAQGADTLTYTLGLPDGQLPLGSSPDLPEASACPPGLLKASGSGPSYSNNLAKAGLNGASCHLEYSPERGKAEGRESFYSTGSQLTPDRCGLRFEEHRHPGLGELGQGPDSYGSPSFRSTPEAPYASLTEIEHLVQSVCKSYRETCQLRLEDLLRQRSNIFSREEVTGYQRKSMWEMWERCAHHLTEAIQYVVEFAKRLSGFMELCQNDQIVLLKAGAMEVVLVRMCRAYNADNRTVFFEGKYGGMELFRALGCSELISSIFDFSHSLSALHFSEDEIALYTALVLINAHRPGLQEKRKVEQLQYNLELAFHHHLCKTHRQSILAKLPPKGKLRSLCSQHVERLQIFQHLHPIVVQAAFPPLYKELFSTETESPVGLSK
# Chain of Nuclear respiratory factor 1 (Homo sapiens) (Q16656 whole entry, looked up): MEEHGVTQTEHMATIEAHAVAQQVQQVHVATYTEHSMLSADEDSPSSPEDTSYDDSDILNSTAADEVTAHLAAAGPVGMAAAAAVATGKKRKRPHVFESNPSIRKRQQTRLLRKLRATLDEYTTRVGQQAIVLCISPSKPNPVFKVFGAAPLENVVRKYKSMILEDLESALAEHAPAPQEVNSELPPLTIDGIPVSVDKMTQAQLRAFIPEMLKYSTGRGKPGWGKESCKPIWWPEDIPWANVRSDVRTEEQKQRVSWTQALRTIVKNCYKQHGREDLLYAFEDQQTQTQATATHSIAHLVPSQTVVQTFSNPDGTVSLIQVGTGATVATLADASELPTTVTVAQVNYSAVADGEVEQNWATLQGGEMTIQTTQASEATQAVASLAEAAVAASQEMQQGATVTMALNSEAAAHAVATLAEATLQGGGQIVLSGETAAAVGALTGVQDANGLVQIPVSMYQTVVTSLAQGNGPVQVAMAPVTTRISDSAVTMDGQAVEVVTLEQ
# Chain of Myc proto-oncogene protein (Homo sapiens) (P01106 whole entry, looked up): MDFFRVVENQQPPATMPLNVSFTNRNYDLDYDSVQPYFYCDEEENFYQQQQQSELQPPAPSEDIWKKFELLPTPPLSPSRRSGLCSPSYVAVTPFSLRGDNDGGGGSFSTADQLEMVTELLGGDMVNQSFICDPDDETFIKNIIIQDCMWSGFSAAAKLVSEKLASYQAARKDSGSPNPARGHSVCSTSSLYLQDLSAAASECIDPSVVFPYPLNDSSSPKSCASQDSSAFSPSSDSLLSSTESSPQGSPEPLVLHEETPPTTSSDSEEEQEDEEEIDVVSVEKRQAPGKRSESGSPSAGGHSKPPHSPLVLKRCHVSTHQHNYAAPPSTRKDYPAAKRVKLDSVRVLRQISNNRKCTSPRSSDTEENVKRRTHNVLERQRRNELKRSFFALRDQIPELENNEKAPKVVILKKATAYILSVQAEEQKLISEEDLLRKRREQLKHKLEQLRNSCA
# Chain of human Retinoic Acid Receptor gamma (RARg), RARG (gene 5916) (P13631 whole entry, looked up, the tested form may be a part): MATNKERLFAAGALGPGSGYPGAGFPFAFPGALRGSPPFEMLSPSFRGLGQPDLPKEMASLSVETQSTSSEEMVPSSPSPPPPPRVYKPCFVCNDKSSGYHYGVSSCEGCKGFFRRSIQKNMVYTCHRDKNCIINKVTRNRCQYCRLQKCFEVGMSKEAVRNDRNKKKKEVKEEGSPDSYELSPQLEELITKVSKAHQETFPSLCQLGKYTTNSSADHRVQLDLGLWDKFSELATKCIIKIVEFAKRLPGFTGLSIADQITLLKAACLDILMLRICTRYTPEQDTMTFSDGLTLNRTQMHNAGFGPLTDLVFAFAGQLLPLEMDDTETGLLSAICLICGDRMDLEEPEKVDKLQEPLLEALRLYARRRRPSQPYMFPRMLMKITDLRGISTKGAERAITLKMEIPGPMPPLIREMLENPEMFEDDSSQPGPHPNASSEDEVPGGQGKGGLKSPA
smiles,measurement,setting,value
Oc1cc(Cl)ccc1Oc1ccc(Cl)cc1Cl,outcome,[1],inactive
same,AC50,[2],14.8 µM (active) and 17.9 µM (active) and 5.97 µM (active)
same,outcome,[2],inactive
same,AC50,[3],10.6 µM (active)
same,outcome,[3],inactive
same,AC50,[4],17.5 µM (active)
same,outcome,[4],inactive
same,AC50,[5],5.97 µM (active) [middle of 7 runs]
same,outcome,[5],inactive
same,AC50,[6],9.73 µM (active) [middle of 7 runs]
same,outcome,[6],inactive
same,AC50,[7],13.8 µM (active) [middle of 4 runs]
same,AC50,[8],12 µM (active) [middle of 4 runs]
same,AC50,[9],28.1 µM (active) [middle of 4 runs]
same,AC50,[10],17.1 µM (active) [middle of 4 runs]
same,AC50,[11],33.6 µM (active) [middle of 4 runs]
same,AC50,[12],11 µM (active) [middle of 4 runs]
same,AC50,[13],11.1 µM (active) [middle of 6 runs]
same,outcome,[13],inactive
same,outcome,[14],inactive
same,outcome,[16],inactive
COc1nn(CSP(=S)(OC)OC)c(=O)s1,outcome,[1],inactive
same,outcome,[2],inactive
same,outcome,[3],inactive
same,outcome,[4],inactive
same,AC50,[5],23.4 µM (active)
same,AC50,[6],18 µM (active)
same,outcome,[7],inactive
same,outcome,[8],inactive
same,outcome,[9],inactive
same,outcome,[10],inactive
same,outcome,[11],inactive
same,outcome,[17],inactive
same,outcome,[18],inactive
same,outcome,[12],inactive
same,outcome,[14],inactive
same,outcome,[19],inactive
same,outcome,[16],inactive
CC(C)(C)C(O)C(Oc1ccc(Cl)cc1)n1cncn1 (centres undefined),outcome,[1],inactive
same,outcome,[2],inactive
same,outcome,[3],inactive
same,outcome,[4],inactive
same,AC50,[5],4.01 µM (active)
same,outcome,[5],inactive
same,AC50,[6],2.07 µM (active)
same,outcome,[6],inactive
same,outcome,[7],inactive
same,outcome,[8],inactive
same,outcome,[9],inactive
same,outcome,[10],inactive
same,outcome,[11],inactive
same,outcome,[17],inactive
same,outcome,[18],inactive
same,outcome,[12],inactive
same,outcome,[13],inactive
same,AC50,[14],434 nM (active) [middle of 5 runs]
same,outcome,[14],inactive
same,outcome,[19],inactive
same,outcome,[15],inactive
same,outcome,[16],inactive
CNC(=O)Oc1ccccc1OC(C)C,outcome,[1],inactive
same,outcome,[2],inactive
same,outcome,[3],inactive
same,outcome,[4],inactive
same,outcome,[5],inactive
same,outcome,[6],inactive
same,outcome,[7],inactive
same,outcome,[8],inactive
same,outcome,[9],inactive
same,outcome,[10],inactive
same,outcome,[11],inactive
same,outcome,[17],inactive
same,outcome,[12],inactive
same,outcome,[13],inactive
same,outcome,[14],inactive
same,outcome,[16],inactive
Cc1cc(C)nc(NC(=O)NS(=O)(=O)c2ccccc2C(=O)OC2COC2)n1,outcome,[1],inactive
same,outcome,[2],inactive
same,outcome,[3],inactive
same,outcome,[4],inactive
same,outcome,[5],inactive
same,AC50,[6],50 µM (active)
same,outcome,[7],inactive
same,outcome,[8],inactive
same,outcome,[9],inactive
same,outcome,[10],inactive
same,outcome,[11],inactive
same,outcome,[17],inactive
same,outcome,[12],inactive
same,outcome,[13],inactive
same,outcome,[14],inactive
same,outcome,[19],inactive
same,outcome,[15],inactive
